Compounds without any hit were thinned out: in the full panel of roughly 83,000, 20% have a hit.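 Percent growth is the endpoint: 0 to 100 indicates growth inhibition (40 means 60% inhibition), 0 means no net growth, and negative values indicate cell death.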 Activity calls are given as the source filed them. How the source made its calls: active means growth percent below 10; inactive means the rest.
The compounds below were run on BT-549 breast (assay: NCI-60 one-dose screen, 48 h (100 = growth as untreated, 0 = no growth, -100 = all killed)). Details: 10 µM unless noted.

Row | Structure (SMILES) | growth
1 | CCCS(=O)(=O)N1CCCC(C(=O)Nc2nc3ccc(NC(=O)c4ccc(F)c(OC)c4F)cc3s2)C1 (stereo not given) | -11.9% (active)
2 | CN(C)c1nc(NCCNS(=O)(=O)c2ccc(C(=O)/C=C/c3ccc(F)cc3)cc2)nc(Nc2ccc(F)cc2)n1 | -88.7% (active)
3 | O=C(CCN1C(=O)/C(=C/c2ccc(F)cc2)SC1=S)N1CCOCC1 | 62.6% (inactive)
4 | O=c1[nH]c2ccccc2cc1CSc1nccc(-c2ccc3ccccc3c2)n1 | 44.8% (inactive)
5 | CC(=O)Nc1ccc(-n2cnc3ccc(-c4ccc(O)cc4)cc32)cc1 | 51.4% (inactive)
6 | CC(C)Sc1nc(NCCc2c[nH]c3ccccc23)c(C#N)c(-c2ccc(F)cc2)n1 | 65% (inactive)
7 | CC(=O)c1c(N)c(C#N)cn1-c1ccc(Cl)cc1Cl | 104% (inactive)
8 | C#CCOc1ccc(/C=N/Nc2nc(-c3ccc(Cl)cc3)cs2)cc1OC | 36% (inactive)
9 | C/C(=N\N=C1/C(=O)Nc2ccc(Cl)cc21)c1ccc2c(c1)Nc1ccccc1S2 | -32.1% (active)
10 | CC12CC[C@@H]3[C@]4(C)COC(c5c(F)cccc5F)O[C@@H]4CC[C@@]3(C)[C@@H]1CC(C1=CCOC1=O)O2 (stereo not given in full) | 48.3% (inactive)
11 | NC(=S)Nc1cccc(NC(N)=S)c1 | 115% (inactive)
12 | Cc1ccc([C@H]2C(C(=O)c3ccc(Cl)cc3)C3(N[C@@H]2c2ccccc2)C(=O)Nc2ccc(Br)cc23)cc1 (stereo not given in full) | 96.3% (inactive)
13 | CC(=O)OC[C@@]1(C)C2CC[C@]3(C)C(CC=C4C5CC(C)(C)CC[C@]5(C(=O)Nc5cccc(C)c5)CC[C@]43C)[C@@]2(C)C[C@@H](OC(C)=O)[C@@H]1OC(C)=O (stereo not given in full) | 47.4% (inactive)
14 | CCCSc1nc(NCCc2c[nH]c3ccccc23)c(C#N)c(-c2ccc(F)cc2)n1 | 64.5% (inactive)
15 | Clc1ccc(-c2ccc(OCCCN3CCN(c4ccncc4)CC3)cc2)cc1 | 75.4% (inactive)
16 | COc1ccc(C2(SCCNCc3cc(N(C)C)ccn3)c3ccccc3C=Cc3ccccc32)cc1 | 6.65% (active)
17 | COc1ccc(C2=NN(C(C)=O)C(c3ccc(OCc4ccc(Cl)cc4)c(OC)c3)C2)cc1OC (stereo not given) | 33.8% (inactive)
18 | CCN(CC)c1ccc(/C=N/Nc2nc(-c3ccc(C)cc3)cs2)c(O)c1 | 71.9% (inactive)
19 | COc1ccc2[nH]cc(-c3nnc(N)nc3-c3cn(C)c4ncc(Br)cc34)c2c1 | 64.1% (inactive)
20 | N/C(=N\c1nc2ccccc2s1)NC(=O)Nc1ccc(Cl)cc1Cl | -17.6% (active)
21 | O=C(COc1ccc(NC(=O)Nc2ccc(Cl)c(Cl)c2)cc1)N=Nc1c(O)[nH]c2ccc(Cl)cc12 | -71.7% (active)
22 | CC(=O)Nc1ccc(-n2cnc3cc(-c4ccc(O)cc4)ccc32)cc1C(F)(F)F | 32.5% (inactive)
23 | COc1ccc2c(c1)C(=N/N=C(\C)c1ccc(OC)c(S(N)(=O)=O)c1)C(=O)N2 | 59% (inactive)
24 | Cc1ccc2c(c1)nc(-c1ccccc1)n2CC(=O)N=Nc1c(O)[nH]c2ccc(Br)cc12 | -72.1% (active)
25 | C=CC(=O)Nc1ccc(C)c(Oc2ccc(Cl)cc2)c1 | 22.8% (inactive)
26 | COc1cc2oc(-c3cccc(C(=O)Nc4cccc([N+](=O)[O-])c4)c3)cc(=O)c2c(OC)c1OC | -15.9% (active)
27 | COc1ccc2oc3c4[nH]c5ccccc5c4c4c(c3c2c1)C(=O)N(C(=O)OC(C)(C)C)C4=O | -44.2% (active)
28 | CC(=O)OC[C@@]1(C)C2CC[C@]3(C)C(CC=C4C5CC(C)(C)CC[C@]5(C(=O)Nc5ccc(F)cc5)CC[C@]43C)[C@@]2(C)C[C@@H](OC(C)=O)[C@@H]1OC(C)=O (stereo not given in full) | 41.7% (inactive)
29 | CC1(C)CC[C@]2(C(=O)O)CC[C@]3(C)C(=CCC4[C@@]5(C)C[C@@H](O)[C@@H]6OC(c7ccccc7Br)OC[C@@]6(C)C5CC[C@]43C)C2C1 (stereo not given in full) | 13.5% (inactive)
30 | Nc1nc(C(F)(F)F)cs1 | 114% (inactive)
